Compounds with a hit are over-represented: about 5.2% of the library has one in this group of screens.
Coupling enz = coupling enzyme interference in Giardia aldolase counter-screen; AID 2472; actives 0.67% (n = 290,000); activity change, negative = inhibition, % at 58.2 µM, hits read low; coupling enzyme system counterscreen, AmpLite Red fluorescence; in the data active = activity change below about -30%
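Coupling enzymes only (glyceraldehyde-3-phosphate) + compound, at 57.5 uM final, 10 min RT; add substrate/coupling/AmpLite Red mix, 20 min RT; fluorescence ex 525/em 598 nm. Actives flag coupling-system interference.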
Sfp PPTase inh = blocks B. subtilis Sfp PPTase activity. Q9F4F7. Biochemical Sfp PPTase activity, qHTS. Potency, µM, inactives show largest response in the series, negative = inhibition, hits mostly inhibitors. actives 3.5% (n = 310,000);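 also: the enzyme is Sfp with the accession as filed and its product quenches rhodamine fluorescence; potency is read from the fitted curve at half-maximal effect; 0% = enzyme reaction without inhibitor and -100% = no enzyme wells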
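After 15 min at room temperature with compound, 15 nM Sfp received 5 uM rhodamine-CoA plus 12.5 uM BHQ-2-ybbR (50 mM Hepes pH 7.6, 10 mM MgCl2). Rate came from the fluorescence difference over 30 min, ex 525/em 598 nm.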
Tau fluor counter = counter-screen for tau fibril formation inhibitors. AID 1463. tau K18 P301L Alexa594 fluorescence, heparin fibrillization. Potency, µM (top dose mostly 57.7 µM), without a hit: at the highest dose activity change, negative = decrease. actives 0.93% (n = 280,000); also: potency is read from the fitted curve at half-maximal effect; nearly all actives have a fitted effect of over 55% in size
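Human tau K18 P301L (15 uM unlabeled, 0.24 uM Alexa 594-labeled) in 100 mM sodium acetate pH 7 with 20 uM heparin, 6 hr at 37 C. ThT 30 uM added, 1 hr ambient; Alexa 594 FP and total fluorescence read at 555/632 nm.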
Tau ThT inhib = inhibitors of human tau fibril formation, thioflavin T binding | actives 2.1% (n = 270,000) | Potency, µM (titrated, usually from 57.4 µM), without a hit: at the top dose activity, negative = inhibition, usual class: inhibitors | AID 1460 | P10636 | recombinant tau K18 P301L (four-repeat tau fragment), heparin-induced fibrillization, ThT fluorescence; also: potency is read from the fitted curve at half-maximal effect; nearly all actives have a fitted effect of over 55% in size
Target sequence (P10636 561-689 P618L limits assumed): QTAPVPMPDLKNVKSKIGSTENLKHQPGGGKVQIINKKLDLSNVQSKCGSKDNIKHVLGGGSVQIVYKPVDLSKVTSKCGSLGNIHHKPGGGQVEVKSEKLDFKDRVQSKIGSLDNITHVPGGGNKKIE
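Heparin-induced fibrillization of the P301L-mutant K18 repeat-domain fragment of human tau was followed by ThT binding in quantitative high-throughput format.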
Tau fibril FP = blocks human tau fibril formation measured by polarization | P10636 | AID 1468 | actives 0.39% (n = 280,000) | K18 P301L tau heparin fibrillization, Alexa594 FP, 6 h | Potency, µM (top dose mostly 57.7 µM), without a hit: top-dose activity, negative = inhibition, hits mostly inhibitors; also: potency is read from the fitted curve at half-maximal effect; nearly all actives have a fitted effect of over 55% in size
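Recombinant K18 P301L […], labeled with Alexa 594 at 0.24 uM over 15 uM unlabeled; heparin inducer 20 uM final; 37 C, 6 hr; FP endpoint.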
* = called active by the depositor; ? = inconclusive; nt = no result shown; [ ] = another dose, or the depositor's remark. Unless noted, calls follow the shape of the dose curve; as a rule, active = well fitted curve in the direction sought with a large enough effect; inconclusive = small, poorly fitted or top-dose-only effect, or another doubt; inactive = no such curve, though single readings can be large; an effect the other way counts as inactive or inconclusive. Unless noted, % is scaled to controls: 0 for no effect and ±100 for the full control effect.

SMILES	Coupling enz	Sfp PPTase inh	Tau fluor counter	Tau ThT inhib	Tau fibril FP
COc1ccc(S(=O)(=O)NCCc2sc(-c3ccccc3)nc2C)cc1OC	nt	nt	-12%	-1%	-5%
CCC(C)c1ccccc1NC(=O)C(C)NCCN(C)C (stereo not drawn)	1	79µM*	-13%	-16%	-6%
COc1cccc(C(=O)NNC(=O)Cc2csc(N)n2)c1	-2	56µM*	0%	-3%	-2%
CN(C)c1ccc(C(=S)NC2CCCCC2)cc1	1	20µM*	-16%	?	-1%
CCNC(=S)/C(=C(/[O-])c1ccc([N+](=O)[O-])cc1)[n+]1ccccc1	-4	-15%	-16%	?	0%
COC(=O)NC(c1ccco1)[C@]1(C(C)=O)CCCC1=O (stereo partly drawn)	0	6%	-12%[11.6 µM]	-11%[11.5 µM]	-1%[11.6 µM]
COC(=O)c1sc(-c2ccccc2)cc1NC(=O)C1CC1	-4	45µM*	-21%	-18%	-16%
COc1ccc(-c2cc(C(=O)NCc3ccc(F)cc3)no2)cc1	nt	nt	-3%	-2%	-5%
CCOc1ccccc1-c1ccc(C(=O)O)o1	11	-2%	-15%[126 µM]	?	-3%[126 µM]
Cc1nc2ccc(S(=O)(=O)N(C)CC(=O)Nc3ccc(Br)c(C)c3)cc2s1	nt	nt	-16%	5%	?
Cc1ccc(NNC(=S)Nc2ccc(C(C)C)cc2)c(C)c1	-6	-9%	?	14µM*	-8%
CN(C)c1ccc(/C=C/C(=O)c2ccccc2O)cc1	-1	-13%	?	4µM*	?
COCC(C)NC(=O)c1cc2cccc([N+](=O)[O-])c2[nH]1 (stereo not drawn)	1	6%	-5%	nt	16%
Oc1c(C(c2ccccc2F)N2CCN(c3ccccc3F)CC2)sc2nc(-c3ccco3)nn12 (stereo not drawn)	nt	nt	-25%	?	-15%
CC(=O)Nc1nc(-c2ccc([N+](=O)[O-])cc2)cs1	0	17%	-7%	-5%	9%
CCCN(C(=O)c1c(C)oc2ncn(CC(C)C)c(=O)c12)c1ccccc1C	nt	nt	-19%	-14%	-7%
Cn1c(-c2ccc(F)cc2)cnc1SCC(=O)Nc1ccccc1	6	-7%	-5%	-6%	10%
Cc1ccc(F)cc1-c1ccc(C(=O)N=C(N)N)o1	2	-4%	nt	nt	nt
Cc1cccc(N2CCN(C(=O)Nc3ccc(F)cc3)CC2C)c1 (stereo not drawn)	nt	nt	-7%	-1%	5%
CCOC(=O)c1ccc(NC(=O)c2cn(-c3ccccc3)nc2-c2ccc(Br)cc2)cc1	nt	nt	?	-14%	18µM*
CC(C)Oc1ccc(C(=O)N(Cc2ccc(N(C)C)cc2)Cc2ccco2)cc1	nt	nt	?	?	-2%
COc1ccc(CN2C(=O)/C(=C/c3ccc(-c4ccc(Cl)c(C(=O)O)c4)o3)SC2=S)cc1	2	50µM*	-4%	?	-4%
CCN=c1scc(C)n1/N=C/c1cc(Br)c(O)c(Br)c1	6	?	?	?	15%
Cc1cc(/C=C2\SC(=S)N(C)C2=O)c(C)n1-c1ccc(O)cc1	-4	-1%	8.9µM*[quencher]	6.3µM*	?
O=C(Nc1nc(=O)c2ccccc2s1)c1ccc(F)cc1	-7	56µM*	-2%	-14%	-10%
SMILES	Coupling enz	Sfp PPTase inh	Tau fluor counter	Tau ThT inhib	Tau fibril FP
Cc1ccc(C(=O)N(CCCN(C)C)c2nc3ccc(Cl)cc3s2)cc1C	0	56µM*	-29%	-13%	-7%
O=C(NNc1nc2ccccc2s1)Nc1ccc(F)cc1	-4	100µM*	-12%	?	9%
COc1ccccc1NC(=O)C1=C(C)Nc2nc(SCc3ccccc3Cl)nn2C1c1cccnc1 (stereo not drawn)	nt	nt	-9%	-5%	0%
Cc1ccc(C(=O)c2cn(CC(=O)NCc3ccccc3Cl)c3nc(C)ccc3c2=O)cc1	nt	nt	-13%	-4%	-13%
CN(C)c1ccc(/C=C(/NC(=O)c2ccccc2)C(=O)N/N=C/c2ccc([N+](=O)[O-])c(O)c2)cc1	-16	-8%	14µM*[quencher]	4µM*	2%
Cc1ccc(CNC(=O)C2CCN(S(=O)(=O)c3c(C)noc3/C=C/c3ccco3)CC2)cc1	-2	40µM*	-19%	-13%	10%
Nc1nc(C2C(=O)CCCC2=O)cs1	-7	56µM*	-1%	-5%	-4%
Cc1cccc(NC(=O)/C(=C\c2ccco2)NC(=O)c2cccs2)c1	-4	56µM*	6%	8%	11%
COc1ccc(C2(c3ccc(OC)cc3)NC(=O)N(CC(=O)Nc3ccccc3C)C2=O)cc1	nt	79µM*	nt	nt	nt
CC(=O)Nc1ccc(Nc2nc(C)c([N+](=O)[O-])c(Nc3ccc(NC(C)=O)cc3)n2)cc1	-2	6%	-21%	13µM*	?
COc1ccc(C(=O)N/N=C(/C)c2cccc(NC(=O)c3ccccc3F)c2)cc1	nt	16%	nt	nt	nt
Cc1cc(C(=O)NCCC2=CCCCC2)c(C)o1	0	35µM*	-11%	?	?
O=[N+]([O-])c1ccc(N2CCOCC2)cc1N1CCCCC1	-1	-7%	2%	?	1%
Cc1ccc(C(C)C)c(OCC(=O)Nc2ccc(S(=O)(=O)Nc3onc(C)c3C)cc2)c1	nt	nt	-3%	-17%	5%
Cc1ccc2c(-c3csc(N)n3)c[nH]c2c1	-1	-19%	nt	nt	nt
CN(C)S(=O)(=O)c1ccc(Cl)c(NC(=O)COC(=O)c2ccc(O)cc2)c1	0	0%	-11%	-5%	7%

Screening results as filed in PubChem.
